The panel holds about 79,000 compounds, 15% with a hit somewhere; the sample as a whole holds those more often. No stated cut-off is given here; in the data, active means growth inhibition above about 70%; inactive means the rest.
Tests used:
[1] = NCI Yeast Anticancer Drug Screen. Data for the rad50 strain (AID 155);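 further: 0% = growth of vehicle-only cultures of the same strain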; details: S. cerevisiae rad50 strain growth inhibition; at 50.0 µM; active compounds read high
Outline: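 A DNA repair-deficient yeast mutant serves as the test organism; compound-induced growth inhibition is calculated against vehicle-treated cells.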

[2] = NCI Yeast Anticancer Drug Screen. Data for the mec2-1 strain (AID 157); details: S. cerevisiae mec2-1 strain, at 50.0 µM, active compounds read high
Outline: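 Cells of the genetically defined mec2-1 yeast strain are incubated with test compound. Inhibition of growth is calculated against vehicle-treated controls.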

[3] = NCI Yeast Anticancer Drug Screen. Data for the sgs1 mgt1 strain (AID 161);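 further: 0% = growth of cultures given vehicle only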; details: S. cerevisiae sgs1 mgt1 strain, at 50.0 µM, active compounds read high
Outline: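 Read-out: growth inhibition vs vehicle controls. Cells: mutant yeast strain deficient in DNA damage repair.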

[4] = NCI Yeast Anticancer Drug Screen. Data for the cln2 rad14 strain (AID 165);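 further: 0% = growth equal to vehicle treated cultures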; details: S. cerevisiae cln2 rad14 strain, at 50.0 µM, active compounds read high
Outline: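 The screen exposed genetically defined yeast (cln2 rad14) to test compounds and scored growth inhibition relative to vehicle-treated controls.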

[5] = NCI Yeast Anticancer Drug Screen. Data for the bub3 strain (AID 167); details: S. cerevisiae bub3 mutant strain, at 50.0 µM, active compounds read high
Outline: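 Inhibition values come from growth of compound-treated mutant yeast normalised to vehicle-treated controls.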

[6] = NCI Yeast Anticancer Drug Screen. Data for the mlh1 rad18 strain (AID 175); details: S. cerevisiae mlh1 rad18 strain growth inhibition; at 50.0 µM; active compounds read high
Outline: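 Compound-treated yeast growth, normalised to vehicle controls. Strain bears defined DNA repair mutations.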

Measured: growth inhibition

CCN(CC)C(=O)NCCCCCCNC(=O)N(CC)CC
inactive: [1] -20.2% | [2] -36.8% | [3] -27.8% | [4] -20% | [5] -29.2% | [6] -23.6%

CCCC1([N+](=O)[O-])CCC(C)(O)C(C(C)=O)C1 (stereo not given)
inactive: [1] -4.3% | [2] -3.8% | [3] 0.9% | [4] -3.35% | [5] -4.8% | [6] 17.4%

NC(=O)NC(=O)C1C2CC3OC(=O)C1C3C2 (stereo not given)
inactive: [1] 13.6% | [2] -4.35% | [3] -3.2% | [4] -37.9% | [5] 2.45% | [6] 20.9%

O=[N+]([O-])c1ccc(N=Nc2c(O)[nH]c3ccc(Br)cc23)cc1
inactive: [1] 22.4% | [2] -20.2% | [3] 14.3% | [4] 10.8% | [5] -15.4% | [6] 15.3%

Cc1ccc(N(CN2C(=O)CCC2=O)CS(=O)(=O)c2ccc(Cl)cc2)cc1
inactive: [1] 10.4% | [2] 3.5% | [3] -0.45% | [4] 14.7% | [5] -3.4% | [6] -19.6%

COC12C=CC(CC1)C1C(=O)C=CC(=O)C12 (stereo not given)
inactive: [1] -36.5% | [2] -31.4% | [3] -4.7% | [4] -39.3% | [5] -24.2% | [6] -21.4%

c1ccc2c(c1)Cc1c-2n[nH]c1-c1[nH]nc2c1Cc1ccccc1-2
inactive: [1] 26.6% | [2] 8.85% | [3] 34.8% | [4] 22.3% | [5] 16% | [6] 55.2%

ClC(Cl)(Cl)CC(Br)c1ccccc1 (stereo not given)
inactive: [1] -1.55% | [2] -8.8% | [3] 7.55% | [4] -22.9% | [5] -6.9% | [6] 2.25%

CN(C)c1ccc(NC2COc3ccccc3C2=O)cc1 (stereo not given)
inactive: [1] -13.1% | [2] 3.9% | [3] 17.4% | [4] -17.2% | [5] 67% | [6] -6.6%

CCN(CC)C(=O)Nc1cccc(O)c1
inactive: [1] -6.55% | [2] 6.65% | [3] -2.6% | [4] -28.7% | [5] -0.25% | [6] 5.65%

COC(=O)CCCCCCCCCCCCC1C=CCC1 (stereo not given)
inactive: [1] 8.9% | [2] -31.1% | [3] 11.4% | [4] 9.25% | [5] -5.85% | [6] 4.25%

COc1ccccc1NC(=S)N1CCC(CCCC2CCN(C(=S)Nc3ccccc3OC)CC2)CC1
inactive: [1] -30.3% | [2] -22.9% | [3] -9.75% | [4] -11.8% | [5] -20.9% | [6] -13.2%

Cc1ccccc1N(CCC#N)C1=NN(C(=O)CC(=O)Nc2ccc(Cl)cc2)C(c2ccccc2)C1 (stereo not given)
inactive: [1] 6.35% | [2] -9.05% | [3] -0.2% | [4] 15% | [5] -16.1% | [6] -5.35%

O=C(Nc1ccccc1[N+](=O)[O-])C(=O)Nc1ccccc1[N+](=O)[O-]
inactive: [1] -7.55% | [2] 5.9% | [3] -2.95% | [4] -22.5% | [5] -0.9% | [6] -0.25%

N#Cc1c(-c2cccn(-c3ccccc3)c2=O)cc(-c2ccccc2)[nH]c1=O
inactive: [1] 1.55% | [2] -5.65% | [3] -5.7% | [4] -19.1% | [5] 0.9% | [6] 9.1%

C/C(=N\n1c(-c2ccccc2)nc2ccccc2c1=O)c1ccc(C)cc1
inactive: [1] 5.25% | [2] 7.8% | [3] -2.7% | [4] 1.5% | [5] 4.95% | [6] -1.75%

COc1ccc2c(c1)[n+](=O)c(C(=O)C/C(=N/OCCCc1ccccc1)C(=O)NC13CC4CC(CC(C4)C1)C3)c(C)n2[O-]
inactive: [1] -1.3% | [2] -3.2% | [3] -19.4% | [4] 17.1% | [5] 3.85% | [6] -4.6%

CCCCCCCCCCCCc1c2ccccc2cc2ccccc12
inactive: [1] 3.55% | [2] -3.8% | [3] -4.7% | [4] -11.4% | [5] 25.1% | [6] 9.5%

COc1ccc(-n2nc3c(ccc4ccccc43)c2N)cc1
inactive: [1] 2.8% | [2] -8.5% | [3] 16.5% | [4] -2.05% | [5] -0.4% | [6] 8.5%

Nc1nc(-c2ccccc2)c(N=Nc2ccc([N+](=O)[O-])cc2Cl)s1
inactive: [1] -4.7% | [2] 2.55% | [3] 4.4% | [4] -13.1% | [5] -11.5% | [6] 3.6%

COc1ccc(-c2coc3c4c(c(CC=C(C)C)c(O)c3c2=O)OC(C)(C)C=C4)cc1OC
inactive: [1] 29.9% | [2] 13.8% | [3] 10.9% | [4] 37.7% | [5] 4.1% | [6] 16.8%

O=C(Oc1ccccc1[N+](=O)[O-])Oc1ccccc1[N+](=O)[O-]
inactive: [1] -3.45% | [2] 16.3% | [3] 19.5% | [4] -29.4% | [5] 16.2% | [6] -2.7%

O=C1CCCCC1O (stereo not given)
inactive: [1] -18.4% | [2] -50.8% | [3] -15.2% | [4] 0.05% | [5] -13.8% | [6] -26.1%

O=C1/C(=C/c2ccc(O)cc2)CCC/C1=C\c1ccc(O)cc1
inactive: [1] 3.9% | [2] 1.85% | [3] 5.2% | [4] 23.1% | [5] -7.05% | [6] 1.45%

CCCCCCCCCCCCCCCCC(NC(C)=O)(C(=O)OCC)C(=O)OCC
inactive: [1] 23.9% | [2] 1.65% | [3] 20.9% | [4] 30.2% | [5] -1.25% | [6] 23.6%

CCCC(=O)OCC(O)CO (stereo not given)
inactive: [1] 12.2% | [2] 1.5% | [3] 1.3% | [4] 18.5% | [5] 4.1% | [6] 18.6%

COC(=O)C(C(=O)C(=O)Nc1ccc(C(F)(F)F)cc1[N+](=O)[O-])c1csc(-n2nc(-c3ccccc3)cc2-c2ccccc2)n1 (stereo not given)
inactive: [1] 19.9% | [2] 18.6% | [3] 42.5% | [4] -13.2% | [5] 23.4% | [6] 1.6%

CC1(C)N=C(C2CCCN2C(=O)OCc2ccccc2)OC1=O (stereo not given)
inactive: [1] -43% | [2] -20.7% | [3] -38.1% | [4] -1.75% | [5] 12.3% | [6] -28.6%

CC(=O)OCN(C)N=Nc1ccc(C(C)=O)cc1
inactive: [1] -4.6% | [2] -11.3% | [3] -27.8% | [4] -22.7% | [5] 20.9% | [6] 5.45%

O=C(O)c1ccc(C(=O)c2ccc(Cl)cc2)cc1
inactive: [1] 31.9% | [2] 44.5% | [3] 42.4% | [4] -6.35% | [5] 13.6% | [6] 34.6%

CCN(CC)CCOC(NC(C)=O)(c1ccccc1)c1ccccc1
inactive: [1] 3.5% | [2] -9.55% | [3] 9.85% | [4] 1.55% | [5] 14.8% | [6] 20%

O=C(Cn1c(C(=O)c2ccccc2)nc2ccccc21)c1ccccc1
inactive: [1] -39.2% | [2] -16.6% | [3] -32.8% | [4] -8.95% | [5] -16.4% | [6] -18%

O/N=C(\C(=N/O)Nc1ccc(-c2ccc(NC(=N/O)/C(=N\O)c3ccccc3)cc2)cc1)c1ccccc1
inactive: [1] 7.35% | [2] -43.4% | [3] -8.5% | [4] 1.45% | [5] -14.4% | [6] 1.1%

Cc1ccccc1S(=O)(=O)Nn1cnc2ccc(S(=O)(=O)Nc3ccc(Cl)cc3)cc2c1=O
inactive: [1] 40.1% | [2] 0.25% | [3] 40.6% | [4] 6.95% | [5] 23.9% | [6] 30.1%

COc1ccccc1NC(=S)NCCO
inactive: [1] 7.25% | [2] 8.7% | [3] 17.6% | [4] 0.8% | [5] 21.1% | [6] 13.6%

Cc1nc2ccccc2c(=O)n1NC(=S)Nc1cccc(Cl)c1
inactive: [1] 7.35% | [2] -35.3% | [3] 28.1% | [4] -12.8% | [5] -8.2% | [6] -26.8%

CC(=O)NC(C(=O)O)C(C)(C)S (stereo not given)
inactive: [1] -1.85% | [2] -48.9% | [3] -4.7% | [4] 26.8% | [5] -33.2% | [6] 8.95%

O=C(NCN1CCOCC1)Nc1ccc(Cl)cc1
inactive: [1] -13.4% | [2] 8.5% | [3] -4.8% | [4] -22.3% | [5] 8.75% | [6] -3.25%

CCN(CC)CC(C(=O)Nc1c(C)cccc1C)/C(C)=N\NC(=O)C[N+](C)(C)C (stereo not given)
inactive: [1] 19.4% | [2] 4.85% | [3] -26.6% | [4] -21.8% | [5] -0.7% | [6] -1.9%

O=C1NC(=O)C2C1C1C=C3c4ccccc4N(c4ccccc4)C32[C@H]2C(=O)NC(=O)[C@@H]12 (stereo not given in full)
inactive: [1] -3.4% | [2] -13.2% | [3] 7.15% | [4] 24.9% | [5] 17.4% | [6] -4.9%

Reference: PubChem BioAssay (NCI)
